This is a sample that favours compounds with a hit; in the whole collection about 5.6% have one here.
ALR inh = inhibitors of human ALR sulfhydryl oxidase, primary screen, biochemical, H2O2 detection, HRP-luminol luminescence, single point; purified ALR, DTT oxidation; inhibition, % (test concentration not listed); 290,000 compounds, 3.8% hits;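 active means mean replicate inhibition above about 79%, with every replicate also reaching it, limit read from the data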
Target sequence (P55789 whole entry, looked up): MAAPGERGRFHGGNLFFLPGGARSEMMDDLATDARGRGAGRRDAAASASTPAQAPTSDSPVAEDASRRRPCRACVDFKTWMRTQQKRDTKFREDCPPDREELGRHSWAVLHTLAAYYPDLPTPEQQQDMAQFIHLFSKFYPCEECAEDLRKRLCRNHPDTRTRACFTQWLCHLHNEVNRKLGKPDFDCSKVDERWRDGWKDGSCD
PfGluPho inh = PfG6PD enzyme inhibitors, primary screen, biochemical, fluorescence intensity, uHTS. glucose-6-phosphate dehydrogenase-6-phosphogluconolactonase (Plasmodium falciparum 3D7). PfGluPho enzyme, NADPH resazurin-diaphorase fluorescence. inhibition, % at 20 µM. 350,000 compounds, 0.78% hits;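 active means inhibition reaching at least a set limit at 20 µM in the primary screen, cut at about 59% in these data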
Cardio protect = cardioprotection against H2O2-induced cell death, primary screen, uHTS, H9c2 cells, ATPLite luminescence | H9c2 cardiomyocytes, H2O2 injury protection, 2 h | protection from H2O2 cell death, % at 20 µM | 360,000 compounds, 0.63% hits;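 active means compounds giving at least 50% protection of heart cells from peroxide-induced death in the single-dose screen, raw or plate-pattern-corrected value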
PHOSPHO1 inh = PubChem AID 1565 | Phosphoethanolamine/phosphocholine phosphatase (Homo sapiens), Q8TCT1 | recombinant PHOSPHO1, absorbance phosphatase assay | inhibition, % at 13.3 µM | 290,000 compounds, 1.1% hits; in the data active means inhibition above about 60%
M18AAP inhibitor = PfM18AAP inhibitors, malaria aminopeptidase, primary screen, biochemical, QFRET, recombinant enzyme; AID 1822, 2009; 290,000 compounds, 1.2% hits; inhibition, % at 7.35 µM; H-Glu-NHMec fluorogenic cleavage;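 active means inhibition above the campaign mean inhibition over all tested compounds plus 3 SD, cut at about 28% in these data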
Hits are given with their value; n = inactive; u = inconclusive; x = not tested or not shown.

SMILES | ALR inh | PfGluPho inh | Cardio protect | PHOSPHO1 inh | M18AAP inhibitor
COc1ccc(-c2csc(NC(=O)CSc3nnnn3C)n2)cc1OC | 98.4 | n | n | x | x
CC1CCN(Cc2ccc(NC(=O)CC3Oc4ccccc4NC3=O)cc2)CC1 (stereo not given) | 92 | n | n | n | n
COc1cccc(-c2nc(CS(=O)(=O)CC(=O)NCCCN3CCc4ccccc4C3)c(C)o2)c1 | 99.0 | n | n | n | n
Nn1c(SCC(=O)Nc2ccc3c(c2)OCCO3)nnc1-c1ccccn1 | n | n | n | n | n
CCCOc1ccc(-c2cnc(N)s2)cc1 | 98.0 | n | n | n | n
CC(C)c1ccc(Nc2nc(Cl)nc(NCCO)n2)cc1 | 97 | n | n | n | n
CC(C)(C)OC(=O)N1CCC(C(=O)Nc2ccc(C(=O)N3CCCCC3)cc2)CC1 | x | n | n | x | x
Cc1cc(N2CCN(C(=O)c3ccco3)CC2)c2ccccc2n1 | n | n | n | n | n
O=C(Cc1ccc(S(=O)(=O)N2CCOCC2)s1)Nc1nc2c(s1)CCCC2 | n | n | n | 93.6 | n
COC(=O)[C@@H](N)Cc1ccc(O)c(O)c1 | 97.6 | n | 58.5 | x | x
CS(=O)(=O)N(CC(=O)N/N=C/c1cccc2c1OCCO2)c1ccccc1Br | n | n | n | 60 | n
Cc1c(C(=O)N/N=C/c2cccnc2)sc(N)c1C#N | n | n | n | n | n
COc1cc2c(cc1OC)CN(c1ccc([N+](=O)[O-])cc1Cl)CC2 | x | n | n | n | n
Cc1ccc2cc(CN(Cc3ccc4c(c3)OCO4)Cc3nnnn3Cc3ccco3)c(=O)[nH]c2c1C | n | n | n | n | n
COc1ccc(CCNC(=O)NCCc2c[nH]c3ccccc23)cc1OC | n | n | n | n | n
S=c1nc[nH]c2c1[nH]c1ccccc12 | 98 | n | n | n | n
COc1ccccc1NC(=O)CSCc1cc(=O)n2ccsc2n1 | n | n | n | n | n
CCOC(=O)c1c(C#N)c(SCC(=O)Nc2ccc(OC)cc2)nc2c1CN(CC)CC2 | 99 | n | n | n | n
Cc1ccc(NN2C(=O)C=C(c3ccccc3)C2=O)cc1 | x | n | n | 61 | n
Cc1ccc(N=c2oc3cc(O)ccc3cc2C(N)=O)cc1 | 96 | n | n | n | n
C[C@@H]1c2ccccc2N2C[C@H](Cc3ccc(C(=O)c4ccccc4)cc3)C[C@@H]12 | x | n | n | x | x
O=C(c1ccc(Cl)cc1)N1CCN(c2ccc([N+](=O)[O-])c(NCc3cccnc3)c2)CC1 | n | n | n | x | n
CCOc1ccc(-c2csc(NC(=O)CSC3=NC(=O)CN3C(C)=O)n2)c2ccccc12 | 99 | n | n | n | n
CCn1c(-c2ccc(C(C)(C)C)cc2)n[nH]c1=S | n | n | n | n | n
O=C(NNC(=S)NC(=O)c1ccc(F)cc1)c1cccnc1 | 98.1 | n | n | n | n
SMILES | ALR inh | PfGluPho inh | Cardio protect | PHOSPHO1 inh | M18AAP inhibitor
Cc1nc2sccn2c(=O)c1S(=O)(=O)N1CCN(c2ccc(F)cc2)CC1 | 95.0 | n | n | n | n
Cc1cc(-c2nsc(=O)o2)c(S(C)(=O)=O)s1 | 99 | 68 | n | 69 | n
Cc1ccc(-c2cc(-c3ccccc3)nc(NN)n2)cc1 | n | n | n | n | n
CC(=O)NC(c1cc(Cl)c2cccnc2c1O)C(C)C (stereo not given) | u | n | n | x | x
CCCS(=O)(=O)c1c(S(=O)(=O)CCC)c2ccc(C(N)=O)cn2c1C(=O)c1ccc(OC)cc1 | n | n | n | 60 | n
O=C(NC1CCN(S(=O)(=O)c2ccc(F)cc2)CC1)c1cccnc1 | n | n | n | n | n
O=C(Cn1[nH]c(=O)c2ccccc2c1=O)OCC(=O)N1CCc2ccccc2C1 | n | n | 90.0 | n | n
CCCCCN1C2=NCCN2c2ccccc21 | 96 | n | n | n | n
S=c1[nH]nc(Cc2ccccc2)n1-c1ccc(Cl)cc1 | n | n | n | n | n
O=C(O)c1ccc(CNC(=O)C2CCCN2C(=O)OCc2ccccc2)cc1 (stereo not given) | n | n | n | n | n

Assay outcomes deposited in PubChem by several laboratories.
